TDP1 block = TDP1 (human) enzyme inhibition. Q9NUW8. recombinant TDP1, AlphaScreen DNA substrate cleavage. Potency, µM (series often up to 130 µM), for the others: top-dose activity change, negative = inhibition, usual class: inhibitors. 0.28% of 350,000 active; note: potency is the fitted concentration of half-maximal effect; % is set by controls: 0 for no effect and ±100 for the full control effect; nearly all actives have a fitted effect of over 40% in size
Target sequence (Q9NUW8 whole entry, looked up): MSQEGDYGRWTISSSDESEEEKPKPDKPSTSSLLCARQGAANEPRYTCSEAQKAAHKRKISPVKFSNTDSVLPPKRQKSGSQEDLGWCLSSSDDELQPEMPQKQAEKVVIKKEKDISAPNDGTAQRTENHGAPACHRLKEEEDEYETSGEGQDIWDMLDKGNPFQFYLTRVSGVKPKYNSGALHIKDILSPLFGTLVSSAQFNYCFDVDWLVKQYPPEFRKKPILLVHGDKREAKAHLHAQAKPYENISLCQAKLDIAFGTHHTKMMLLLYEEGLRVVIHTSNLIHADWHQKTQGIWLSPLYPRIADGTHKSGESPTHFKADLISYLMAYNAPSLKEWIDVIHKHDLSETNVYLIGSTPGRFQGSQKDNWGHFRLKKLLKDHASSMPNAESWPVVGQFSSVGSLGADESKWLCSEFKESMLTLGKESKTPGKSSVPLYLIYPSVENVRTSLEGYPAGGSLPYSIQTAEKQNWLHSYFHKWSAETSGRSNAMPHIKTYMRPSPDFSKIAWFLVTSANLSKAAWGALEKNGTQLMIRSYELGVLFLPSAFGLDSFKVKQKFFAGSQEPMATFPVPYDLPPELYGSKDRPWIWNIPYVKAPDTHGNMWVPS
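Steps: enzyme plus compound, 15 min RT; add biotin/phosphotyrosine-FITC oligonucleotide (15 nM final), react 5 min; add donor/acceptor beads (10 ug/ml final), 10 min; read AlphaScreen. Tdp1 at 1 nM final.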
IL-1B inflam inh = inhibitors of inflammasome signaling (IL-1 beta secretion); THP-1 LPS/ATP IL-1B secretion, AlphaLISA, 16 h; hits give low values; activity change, % at 57.5 µM; 4.7% of 360,000 active; AID 743279; in the data active = activity change below about -50%; inconclusive = mostly about -30% to -49%; note: % is set by controls: 0 for no effect and ±100 for the full control effect
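THP-1 cells pretreated 1 hr with compounds (up to 57.5 uM final), then stimulated with LPS (250 ng/mL final) plus ATP (1.25 mM final); secreted IL-1B measured by AlphaLISA after 16 hr, decreased signal indicating inhibition.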
TDP1 cell CPT = DT40-hTDP1 cell growth loss with CPT. 12% of 420,000 active. AID 686979. Potency, µM (series often up to 46.2 µM), inactives show at the highest dose activity change, negative = growth inhibition, actives largely listed as inhibitors. chicken DT40 Tdp1-/-;hTDP1 cells + 20 nM CPT, ATP luminescence, 48 h; note: potency is the fitted concentration of half-maximal effect; % is set by controls: 0 for no effect and ±100 for the full control effect; nearly all actives have a fitted effect of over 55% in size
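Chicken DT40 Tdp1-/- cells stably complemented with human TDP1 were seeded at 400 cells/well in medium containing 20 nM camptothecin, exposed to pin-transferred compounds, and grown at 37 °C for at least 48 hr. Viability was read as ATP luminescence.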
TGFb inhibitor = inhibitors of TGF-b signaling; 1.2% of 410,000 active; AID 588855; HepG2 CAGA-GFP TGF-b/SMAD3 reporter, GFP fluorescence, 18 h; TGF-beta stimulated, 500 pg/mL final; Potency, µM (top dose mostly 46.1 µM), for inactives: top-dose activity, negative = inhibition, usual class: inhibitors; note: potency is the fitted concentration of half-maximal effect; % is set by controls: 0 for no effect and ±100 for the full control effect; nearly all actives have a fitted effect of over 65% in size
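HEPG2 CAGA-GFP, 1000 cells/well; 2 h settle, 37 C; cpd via pin tool; TGF-b 500 pg/mL final; 18 h, 37 C; GFP imaging ex488/em500-530; %Activity normalised to -TGF-b and +DMSO controls; CRC fit, curve class.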
DT40 TDP1 no CPT = qHTS for Inhibitors of human tyrosyl-DNA phosphodiesterase 1 (TDP1): qHTS in cells in absence of CPT. DT40 Tdp1-/- hTDP1 cells, no CPT, ATP luminescence, 48 h. Potency, µM (series often up to 46.2 µM), inactives show top-dose activity change, negative = growth inhibition, hits mostly inhibitors. 15% of 420,000 active. AID 686978, 2013; note: potency is the fitted concentration of half-maximal effect; % is set by controls: 0 for no effect and ±100 for the full control effect; nearly all actives have a fitted effect of over 55% in size
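DT40 Tdp1-/-;hTDP1 cells, no CPT (DMSO vehicle only), 400 cells/well; compounds pin-transferred; ≥48 hr, 37 °C; CellTiter-Glo 30 min RT dark, luminescence read.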
HepG2 viability = kills HepG2 cells in TGF-b inhibitor counter-screen; HepG2 CAGA-GFP viability, ATP luminescence, 18 h; Potency, µM (doses to about 46.1 µM), without a hit: at the top dose activity change, negative = cytotoxicity, hits mostly cytotoxic; 0.76% of 410,000 active; AID 588856; note: potency is the fitted concentration of half-maximal effect
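HepG2 CAGA-GFP cells (1000/well, DMEM with 1% FBS) received compound, then TGF-beta at 500 pg/mL final, and were incubated 18 hours at 37 degrees C. Viability was read by CellTiter-Glo luminescence. Media-only wells were set as complete cell-killing and DMSO as no toxicity.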
Active calls of the source: *; ? = inconclusive; / = not tested or not shown; [ ] = another dose, or the depositor's remark. Shown are actives, neighbours in structure and some others; about 19% of the full set was active somewhere. Unless noted, calls come from the whole dose curve; as a rule, active = well fitted curve in the direction sought with a large enough effect; inconclusive = small, poorly fitted or top-dose-only effect, or another doubt; inactive = no such curve, though single readings can be large; an effect the other way counts as inactive or inconclusive.

SMILES	TDP1 block	IL-1B inflam inh	TDP1 cell CPT	TGFb inhibitor	DT40 TDP1 no CPT	HepG2 viability
CC(C)(C)OC(=O)NCc1nnc(-c2cc3ccccc3[nH]2)s1	0%	/	/	/	/	/
CCOc1ccc(S(=O)(=O)NCCC(=O)Nc2cccc(C(=O)OC)c2)cc1	/	-74*	0%	50%	-22%	-9%
O=C1c2cc([N+](=O)[O-])cc3cc([N+](=O)[O-])cc(c23)C(=O)N1c1ccccn1	-9%	-100*	21µM*	5.6µM*	18µM*	2%
Cc1cccc(-n2ncc3c(N4CCN(CCO)CC4)ncnc32)c1	-5%	/	?	23%	?	-12%
Cc1nc2ccccn2c1C(=O)NNC(=S)Nc1ccc(Cl)cc1	8%	13	?	-16%	18µM*	-32%
Nc1c(C(=O)c2ccc(F)cc2)sc(Nc2ccccc2F)c1S(=O)(=O)c1ccc(Br)cc1	5%	/	5.2µM*	?	8.2µM*	-27%
COc1cc2cc(CN(Cc3cccs3)C(=S)Nc3cccc(C)c3)c(=O)[nH]c2cc1OC	5%	/	/	/	/	/
CNC(=O)c1ccc(C)c(NC(=O)C2=C(C)OCCS2)c1	/	0	-2%	3%	12%	2%
COC(=O)c1ccc(NS(=O)(=O)c2ccc3c(c2)oc(=O)n3C)cc1	5%	0	-29%	8%	-8%	2%
O=S(=O)(c1ccccc1)c1nc(-c2ccc(Cl)cc2Cl)oc1N1CCCCCC1	0%	/	23µM*	-8%	18µM*	-12%
O=C(NCCc1nnc2n1CCN(Cc1ccc(F)cc1)CC2)c1ccc(F)cc1	/	/	10%	/	-5%	/
COc1cccc(N=Nc2ccc(O)c3ncccc23)c1	14%	14	2.6µM*	?	2.6µM*	-9%
C[N+](C)(C)CC/C=C1/c2ccccc2CSc2ccccc21	5%	-19	?	-22%	?	-16%
Cc1ccn2c(=O)nc(SCC(=O)NC3CCCC3)nc2c1	-7%	-1	-28%	17%	-13%	-11%
CCNc1nc2c(c(=O)n(C)c(=O)n2C)n1CCCc1ccccc1	/	-9	12µM*	-9%	5.8µM*	-14%
Nc1c(C(=O)Nc2ccc(Br)cc2)sc2nc(-c3ccncc3)ccc12	22µM*	/	-20%	-8%	?	-15%
Cn1cnc2c(=O)oc3ccc(S(=O)(=O)N4CCN(c5cccc(Cl)c5)CC4)cc3c21	0%	/	-6%	2%	-4%	1%
Cc1ccc2nc(-c3cccc(NC(=O)c4ccc5c(c4)OCCO5)c3)oc2c1	1%	5	-16%	0%	?	-44%
CCN(CC)S(=O)(=O)c1cccc(NC(=O)CN(C)Cc2cccc(OC)c2)c1	1%	29	?	-19%	23µM*	-2%
CCC(C(=O)NC1CCCC1)N(C(=O)c1snc(C(N)=O)c1N)c1ccc(C)cc1C (stereo unspecified)	0%	-8	?	-3%	18µM*	-9%
Cc1cccc(NCCC(=O)c2ccc([N+](=O)[O-])cc2)c1C	-5%	5	4.6µM*	?	?	-38%
CCN(CC)S(=O)(=O)c1ccc(N2CCOCC2)c(NC(=O)c2cc(=O)[nH]c3ccccc23)c1	-1%	6	-11%	-24%	-4%	-21%
NCCCCCc1nnc(SCc2ccccc2Cl)o1	5%	16	-19%	17%	-22%	-23%
COc1ccc(NS(=O)(=O)c2cc(NC(=O)c3ccc(=O)[nH]c3)ccc2N2CCCC2)cc1	7%	73	4.1µM*	-1%	7.3µM*	0%
COCCN(C(=O)COC(=O)CSc1ccc(Cl)cc1)c1c(N)n(Cc2ccccc2)c(=O)[nH]c1=O	/	-10	-11%	15%	-4%	-1%
SMILES	TDP1 block	IL-1B inflam inh	TDP1 cell CPT	TGFb inhibitor	DT40 TDP1 no CPT	HepG2 viability
O=C1COc2ccc(C(=O)CSc3nnc(Cc4cccs4)n3-c3ccccc3)cc2N1	2%	-21	?	17%	9.2µM*	1%
Cc1ccc(S(=O)(=O)N2CCN(c3nc(-c4ccccc4)nc4ccccc34)CC2)cc1	0%	/	7%	9%	-16%	5%
O=c1[nH]c(C2CCN(S(=O)(=O)c3cccc(C(F)(F)F)c3)CC2)nc2c1nnn2Cc1cccc(F)c1	/	-68*	18µM*	?	21µM*	-48%
Cn1nccc1-c1ccc(C(=O)Nc2cccc(NS(C)(=O)=O)c2)c2occc12	/	-50*	?	7%	26µM*	-22%
O=C(NC(c1ccc(F)cc1)c1ccc2ccccc2n1)C1CCN(CCOc2ccc(F)cc2)CC1 (stereo unspecified)	/	?	8.2µM*	11µM*	8.2µM*	16µM*
C(=Nc1ccc(Nc2ccccc2)cc1)c1ccc2ccccc2c1	1%	-69*	13µM*	0%	12µM*	-8%
COc1ccc(C(=O)N(C)CCCC2CCCC2)cc1OC1CCN(C(C)C)CC1	3%	?	?	?	?	-30%
NC(=O)NC(N)=O	10%	/	/	/	/	/
COc1ccc(NC(=O)c2cc(S(=O)(=O)N3CCCCC3)cn2C)cc1Cl	5%	/	-10%	?	-26%	-4%
NS(=O)(=O)c1ccc(NC2=CC(=O)C(=O)c3ccccc32)cc1	/	-78*	8.2µM*	8.9µM*	2.6µM*	-55%
COc1ccc(NCc2cc3ccc(OC)cc3n(CC(=O)Nc3cccc(OC)c3)c2=O)cc1	6%	/	/	-14%	/	-16%
CCc1nc2c(OCc3cc(Cl)cc(Cl)c3)cccn2c1N(C)C(=O)Nc1ccccc1OC	/	0	23µM*	?	?	-47%
CC(C)Nc1nc(Nc2ccc(Cl)cc2F)c2sccc2n1	/	-1	21µM*	?	21µM*	-31%
O=C(CC1N=C2c3ccccc3N=C(SCc3ccccc3F)N2C1=O)NCc1ccc2c(c1)OCO2 (stereo unspecified)	1%	/	18µM*	-20%	?	-12%
O=C(CSc1nnc(-c2ccco2)n1-c1ccccc1)N1CCN(C(=O)c2ccco2)CC1	8%	?	?	3%	23µM*	-43%
CCc1ccc2c(c1)C1(NN=C(c3ccc(C)cc3)S1)C(=O)N2 (stereo unspecified)	10%	-100*	16µM*	16µM*	8.2µM*	-95%
O=C(C1=C[C@@H](c2ccc(Br)cc2)C[C@@H](OCc2ccc(CO)cc2)O1)N1CCN(Cc2ccc3c(c2)OCO3)CC1	4%	-25	?	-27%	18µM*	-1%

High-throughput results: PubChem BioAssay, National Center for Advancing Translational Sciences (NCATS)
